# A number with no mark means an inactive call. How the calls were made is not given here.
# Test: compounds altering viability of human ES cells (AID 493140);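 further: cells exposed to compounds for four days before counting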
# Conditions: human embryonic stem cell survival screen; active compounds read high
row,SMILES,survival
1,CCCCN(CCCC)CCC(O)c1cc2c(Cl)cc(Cl)cc2c2cc(C(F)(F)F)ccc12 (centres undefined),1.5
2,Cc1ncc([N+](=O)[O-])n1CC(O)CCl (centres undefined),23.5
3,COc1ncnc(NS(=O)(=O)c2ccc(N)cc2)c1OC,14.8
4,CCN1CCN(C(=O)N[C@@H](C(=O)N[C@@H]2C(=O)N3C(C(=O)O)=C(CSc4nnnn4C)CS[C@H]23)c2ccc(O)cc2)C(=O)C1=O,9.17
5,Cc1c(Nc2ncccc2C(=O)O)cccc1C(F)(F)F,3.67
6,CC(C)(C)NC(=O)[C@H]1CC[C@H]2[C@@H]3CC[C@H]4NC(=O)C=C[C@]4(C)[C@H]3CC[C@]12C,7
7,C[C@]12CC[C@@H]3c4ccc(O)cc4CC[C@H]3[C@@H]1C[C@@H](O)[C@@H]2O,7.75
8,CCOC(=O)NNc1nncc2ccccc12,22
9,CN1CCC(=C2c3ccccc3CCc3sccc32)CC1,5.08
10,O=C(O)CCCC[C@@H]1SC[C@@H]2NC(=O)N[C@@H]21,18.6
11,COc1cccc2c1C(=O)c1c(O)c3c(c(O)c1C2=O)C[C@@](O)(C(=O)CO)C[C@@H]3O[C@H]1C[C@H](N)[C@H](O)[C@H](C)O1,0.167
12,C#C[C@]1(O)CC[C@H]2[C@@H]3CCc4cc(OC)ccc4[C@H]3CC[C@@]21C,3.33
13,COc1ccc(C(=O)c2ccccc2O)c(O)c1,1.42
14,CCC1=C(C)CN(C(=O)NCCc2ccc(S(=O)(=O)NC(=O)NC3CCC(C)CC3)cc2)C1=O (centres undefined),5.08

# Source: PubChem BioAssay
